# VDR inh – blocks the human vitamin D receptor; P11473; VDR-SRC2-3 peptide fluorescence polarization, 2 h; Potency, µM, without a hit: max response, negative = inhibition, actives largely listed as inhibitors; hit rate 0.93% among 400,000; AID 504847
#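 FP read-out; VDR + SRC2-3 coactivator peptide; 23 nl compound by pintool; 2 h RT incubation; reagents held at 4 deg C, protected from light.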
# GCN5L2 inh – blocks human GCN5L2 histone acetyltransferase; GCN5L2 HAT assay, ThioGlo1 CoA-SH fluorescence; Potency, µM (highest dose often 58.9 µM), for the others: at the highest dose activity change, negative = inhibition, most hits filed as inhibitors; hit rate 0.21% among 390,000
#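 GCN5L2 (20nM final) in 50mM HEPES, 0.1mM EDTA pH 7.5, 0.01% Tween-20 was preincubated 15 min at room temperature with compound, then given ThioGlo1 (50uM), H3(1-25) peptide (75uM) and acetyl-CoA (70uM); CoA-thiol fluorescence (Ex340/Em540) was read at 0 and 20 min.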
# rTrxR1 inhibitor – rat TrxR1 inhibition | AID 588453 | Potency, µM (doses to about 114 µM), inactives show top-dose activity change, negative = inhibition, usual class: inhibitors | recombinant rTrxR1, NADPH fluorescence consumption, selenite substrate | O89049 | hit rate 1% among 390,000; also: nearly all actives have a fitted effect of over 65% in size
# Target sequence (O89049 whole entry, looked up): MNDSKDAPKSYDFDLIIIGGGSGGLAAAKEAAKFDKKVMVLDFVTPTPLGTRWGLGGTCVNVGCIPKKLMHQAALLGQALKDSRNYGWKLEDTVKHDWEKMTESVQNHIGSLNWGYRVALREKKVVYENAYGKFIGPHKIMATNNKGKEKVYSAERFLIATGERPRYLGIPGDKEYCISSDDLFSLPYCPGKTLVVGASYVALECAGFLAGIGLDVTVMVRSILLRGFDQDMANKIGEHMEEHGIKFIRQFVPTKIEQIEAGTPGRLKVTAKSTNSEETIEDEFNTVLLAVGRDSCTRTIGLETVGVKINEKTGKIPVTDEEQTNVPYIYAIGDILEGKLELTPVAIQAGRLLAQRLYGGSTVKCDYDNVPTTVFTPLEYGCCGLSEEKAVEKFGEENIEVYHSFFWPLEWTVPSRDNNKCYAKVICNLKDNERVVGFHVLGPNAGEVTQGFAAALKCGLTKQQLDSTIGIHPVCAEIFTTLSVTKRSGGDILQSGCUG
#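 Rat TrxR1 (90 nM in the dispensed reagent) was pre-reduced with 400 uM NADPH for 5 min at room temperature, then incubated with compound for 15 min. After 400 uM selenite was added, NADPH fluorescence (Ex 340/Em 450 nm) was followed for 8 min.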
# GLS inh – inhibitors of human glutaminase (GLS); GLS enzymatic activity, qHTS titration; O94925; Potency, µM (doses to about 45.5 µM), without a hit: at the highest dose activity change, negative = inhibition, usual class: inhibitors; hit rate 0.21% among 410,000
#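 hKGA in 45 mM KH2PO4 (pH 8.2), 0.02% Tween-20 with compound, then 1mM L-Glutamine (stock as added) plus glutamate oxidase/HRP/Amplex red coupling mix. Fluorescence read initially and after 30 min at RT; signal change reflects glutamate formation.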
# TrxR1 substrate – is turned over as a substrate by rat TrxR1; purified TrxR1 substrate turnover, NADPH consumption readout; hit rate 0.01% among 390,000; Potency, µM (titrated, usually from 114 µM), without a hit: top-dose activity change, negative = substrate turnover; also: nearly all actives have a fitted effect of over 50% in size
#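 Rat TrxR1, dispensed at 90 nM, was prereduced with 400 uM NADPH (final) for 5 min at ~22 deg C, then incubated with compound 15 min before 400 uM selenite. A first-read NADPH fluorescence drop versus no-compound background flagged substrates.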
# Sfp PPTase inh – blocks B. subtilis Sfp PPTase activity; Q9F4F7; Biochemical Sfp PPTase activity, qHTS; Potency, µM, for inactives: largest response in the series, negative = inhibition, most hits filed as inhibitors; hit rate 3.5% among 310,000; AID 1490;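 also: the enzyme is Sfp with the accession as filed and its product quenches rhodamine fluorescence; 0% = enzyme reaction without inhibitor and -100% = no enzyme wells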
#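 Buffer: 50 mM Hepes-Na pH 7.6, 10 mM MgCl2, 0.01% Nonidet P-40, 0.01% BSA. Enzyme 15 nM, pre-exposed to compound 15 min; substrates then added and fluorescence change tracked over 30 min.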
# An asterisk follows results filed as active; ? = inconclusive; / = no result given; ! = a repeat was not active; [ ] = another dose, or the depositor's remark. Only some compounds are listed: those with a hit (about 3.8% of all), similar ones and a draw of the others. Calls follow the shape of the dose curve; as a rule, active = well fitted curve in the direction sought with a large enough effect; inconclusive = small, poorly fitted or top-dose-only effect, or another doubt; inactive = no such curve, though single readings can be large; an effect the other way counts as inactive or inconclusive. Unless noted, % is scaled to controls: 0 for no effect and ±100 for the full control effect; potency is read from the fitted curve at half-maximal effect.
SMILES,VDR inh,GCN5L2 inh,rTrxR1 inhibitor,GLS inh,TrxR1 substrate,Sfp PPTase inh
COc1ccc(/C=C/C(=O)Nc2cc(S(=O)(=O)N3CCCCC3)ccc2N2CCCCC2)cc1OC,8.8%,-7.8%,-15.7%,-1.8%,-6.1%,12.3%
CCOC(=O)C1CCCN(C(=O)Cn2cnc3c2c(=O)n(C)c(=O)n3C)C1 (stereo not drawn),8.1%,2.9%,1.7%[57.1 µM],0.1%,-3.1%[57.1 µM],9.2%
CSc1nc(-c2ccco2)nn1C(=O)c1ccc(C)cc1,-22.0%,0.4%,20µM*,26.3%,7.5%,?
CCN(C(=O)COC(=O)c1cc(-c2ccccc2)nc2ccc(Br)cc12)C1CCS(=O)(=O)C1 (stereo not drawn),8.4%,-2.5%,-7.8%[57.1 µM],7.5%,-5.5%,-9.1%
CCOC(=O)c1cnc2c(C)cc(Cl)cc2c1NCCCN1CCOCC1,0.7%,-9.1%,12.7%,-3.5%,3.5%,1.5%
Cc1ccc(NC(=O)NNC(=O)C2CC(c3cccs3)=NO2)cc1 (stereo not drawn),-8.9%,-3.4%,19.2%,23.8%,1.7%,10.8%
Cn1c(SCc2ccc(C#N)cc2)nnc1-c1ccccc1,0.5%,-5.3%,8.2%[57.1 µM],0.0%,3.1%,8.8%
O=S(=O)(c1ccc2nc(N3CCN(c4ccc(F)cc4)CC3)ccc2c1)N1CCCCC1,7.5%,-22.9%,7.4%,-1.4%,5.2%,79.4µM*
CC(=O)c1cc(-c2ccccc2)n(CC(=O)N2CCC(N3CCCCC3)CC2)c1C,19.2%,0.5%,-2.4%,7.5%,-1.1%,4.1%
CC(C)CN1CN(Cc2ccco2)CNC1=S,16.8%,-2.3%,-23.0%,-8.1%,-6.6%,10.9%
N#CCCN(C(=O)CSc1n[nH]c(=O)[nH]c1=O)c1ccccc1,-13.0%,-0.1%,12.3%,1.5%,2.0%,/
COC(=O)CC1=NN(c2ccccc2)C(=O)/C1=C\c1ccc(OC)cc1,-24.6%,-20.3%,-33.6%,-15.2%,-3.9%,7.6%
O=C(O)c1cc(-c2ccco2)nc2ccc(Br)cc12,20µM*!,?,1.26µM*!,7.94µM*!,0.4%,12.6µM*!
COc1ccccc1NC(=O)CSc1nnnn1-c1ccccc1F,-9.2%,-12.3%,-1.5%,1.2%,-2.7%,39.8µM*
CCN(CC)c1ccc(NC(=S)NC(=O)c2ccco2)cc1,79.4µM*,-1.4%,-56.9%,10µM*,-4.5%[57.1 µM],35.5µM*
O=C1CC(Sc2cccs2)C(=O)N1c1ccccc1 (stereo not drawn),-21.9%,-6.0%,?,4.3%,10.1%[57.1 µM],-28.5%
COc1cccc2c1-c1c(O)cccc1C2=O,-2.1%,-24.3%,12.5%,-1.1%,-5.5%,1.4%
N#CC1=C2SCC(O)(c3ccccc3)N2C(=O)CC1c1cccs1 (stereo not drawn),-6.9%,-16.3%,8.5%,16.4%,-1.2%,17.8µM*
COC(=O)N1C(=O)[C@@](c2ccc(OC)cc2)(C(C)C)N1C(=O)OC,13.9%,-6.5%,28.2µM*,6.3%,4.1%[57.1 µM],9.4%
CNC(=O)COC(=O)/C=C/c1ccco1,3.8%,-1.3%,-23.0%,7.6%,-2.4%,0.5%
O=C(O)CSc1nnnn1C1CCCCC1,70.8µM*,-11.9%,11.0%[57.1 µM],11.0%,7.0%[57.1 µM],9.4%
CCc1nc(N=C(N)N)nc2ccccc12,/,-5.4%,/,/,/,14.9%
COc1ccc(C(C)=O)cc1COC(=O)c1ccc(C)c(S(=O)(=O)N2CCOCC2)c1,-5.5%,-2.7%,35.5µM*,-5.1%,-1.8%,/
CN1c2ccccc2C(C)(C)C12CC(CCl)=NO2 (stereo not drawn),-2.6%,4.5%,25.1µM*,6.6%,-1.8%[57.1 µM],-7.8%
CC(C)c1nnc(SCC(=O)N2CCc3ccccc32)n1N,79.4µM*,-12.1%,43.6%,-6.5%,-0.4%[57.1 µM],-7.6%
SMILES,VDR inh,GCN5L2 inh,rTrxR1 inhibitor,GLS inh,TrxR1 substrate,Sfp PPTase inh
CCOC(=O)Cc1csc(NC(=O)Nc2ccc(Cl)cc2)n1,-11.6%,-2.7%,11.7%[57.1 µM],-11.7%,-22.2%[57.1 µM],20.0%
O=C(CNC(=O)c1ccc(Br)o1)NCc1cccc(Cl)c1,-8.4%,-25.7%,12.9%,4.6%,5.0%,89.1µM*
CC(=O)Nc1ccc(Nc2ccc(N3C(=O)CCCC3=O)cc2[N+](=O)[O-])cc1,-13.6%,3.5%,-15.4%,17.5%,-11.2%,-17.7%
COC(=O)N1C(=O)[C@@](c2ccccc2)(C(C)C)N1C(=O)OC,-26.4%,-2.5%,17.8µM*,15.7%,-0.6%,3.7%
Cc1ccc(S(=O)(=O)NC(N)=NCCc2ccccc2)cc1C,-7.8%,-6.0%,10.3%,9.7%,0.4%,-19.9%
COCCn1c(SCC(=O)NC(=O)NCc2ccccc2)nc2ccccc2c1=O,18.8%,0.2%,9.2%,3.5%,-0.4%,/
Cc1ccc(Nc2c(-c3ccsc3)nc3c(C)cccn23)cc1,?,-22.3%,13.5%,1.6%,49.1%,/
CC(C)c1ccc(NCCC(=O)c2ccc(Br)cc2)cc1,-10.9%,-6.3%,56.2µM*,2.0%,-6.8%,-3.3%
CCCc1cc(C(=O)Nc2sc3c(c2C#N)CCC3)no1,70.8µM*,-3.8%,11.0%[57.1 µM],2.7%,9.5%[57.1 µM],50.1µM*
Cc1nnc(SCC(=O)NCc2ccccc2Cl)n(N)c1=O,6.3%,1.0%,-9.2%,-3.0%,-4.0%,6.0%
COC(=O)c1nc(NC(=O)C(C)C)n[nH]1,6.8%,-4.3%,-22.2%,-3.7%,-3.1%,22.4µM*
O=[N+]([O-])c1ccc(-c2ccc(/C=N/O)o2)cc1,-16.0%,-8.1%,10.3%[57.1 µM],-10.0%,5.8%[57.1 µM],-0.3%
C[C@H](NC(=O)c1[nH]cnc1C(=O)Nc1ccc(CNC(=O)OC(C)(C)C)cc1)C(=O)OCc1ccccc1,-6.7%,1.4%,19.9%,-2.4%,13.2%[57.1 µM],-1.8%
C[C@@](N)(C(=O)O)c1ccc(C(=O)O)cc1,-1.8%,-14.5%,/,/,/,50.1µM*!
CCOC(=O)c1nc(C)sc1-c1ccnn1S(=O)(=O)c1ccccc1C(F)(F)F,3.4%,-0.6%,17.4%[57.1 µM],2.4%,2.8%,50.1µM*
NS(=O)(=O)c1ccc(NC(=S)NCc2ccco2)cc1,?,-1.6%,-13.0%[57.1 µM],87.7%,-2.0%,20µM*
Cc1occc1-c1nnc(SCC(=O)N2CCOCC2)n1CC(C)C,-8.9%,3.8%,-1.8%[11.4 µM],-12.3%,6.3%[11.4 µM],5.4%
CCOC(=O)c1cc2c(=O)n3ccccc3nc2n(Cc2ccco2)c1=NC(=O)c1cc(C)cc(C)c1,-18.5%,-5.8%,?,-0.5%,33.2%,/
Cc1cc(/C=C2\C(=N)N3N=C(S(C)(=O)=O)SC3=NC2=O)c(C)n1Cc1ccccc1,-3.2%,-5.0%,13.5%[57.1 µM],3.9%,8.2%[57.1 µM],44.7µM*
